# From PubChem BioAssay (NCI)
# This is part of a sample that, as a whole, favours compounds with a hit. Of some 83,000 tested, about 20% had one in any assay.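 Percent growth is the endpoint: 0 to 100 indicates growth inhibition (40 means 60% inhibition), 0 means no net growth, and negative values indicate cell death.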 A number with no mark means an inactive call. Activity calls are given as the source filed them. The calls were made as follows: active = growth percent below 10; inactive = the rest.
# Test system: HL-60(TB) leukemia
# Assay: NCI-60 one-dose screen, 48 h (100 = growth as untreated, 0 = no growth, -100 = all killed)
# Conditions: 10 µM unless noted
row,SMILES,growth
1,CN1CCOCCN(C)Cc2ccc3ccc(cc3c2)CN(C)CCOCCN(C)Cc2ccc3ccc(cc3c2)C1,20.7%
2,CCN(CC)CCCC(C)Nc1cc(-c2ccc(C(F)(F)F)cc2)c(C#N)c2nc3ccccc3n12 (stereo not given),-59.8% (active)
3,CC(=O)NCc1cc(C)c(C)cc1C,99.2%
4,Cc1nc(C)c(C(=O)O)cc1C(=O)O,106%
5,CC1(c2ccccc2Cl)NC(=O)NC1=O (stereo not given),87.8%
6,[2H]c1nc(=Nc2cc(NC(=O)C=C)c(N(C)CCN(C)C)cc2OC)[nH]c(-c2cn(C([2H])([2H])[2H])c3ccccc23)c1[2H],-37.8% (active)
7,Cc1ccc(NCCNCC(C)(C)O)c2c(=O)c3ccc(Cl)cc3sc12,-48.3% (active)
8,CCOC(=O)C/C(=N\Nc1cc(=O)[nH]c2ccc(OC)cc12)C(=O)OCC,94%
9,CN(C)CCCC(=O)Nc1ccc(Cn2nnc3c2C(=O)c2nnn(Cc4ccc(NC(=O)CCCN(C)C)cc4)c2C3=O)cc1,8.78% (active)
10,NCC(=O)CCC(=O)O,132%
11,O=S(=O)(NCCNc1nccc(-c2c(-c3ccc(F)c(O)c3)nc3sccn23)n1)c1ccc(O)cc1,41.8%
12,Cc1cc(C(C)(CC(C)C)c2ccc(O)c(C)c2)ccc1O,106%
13,C=C(C)[C@@H]1CC[C@]2(C(=O)N[C@@H](Cc3ccccc3)C(=O)OC)CC[C@]3(C)[C@H](CC[C@@H]4[C@@]5(C)CCC(=O)C(C)(C)[C@@H]5CC[C@]43C)[C@@H]12,56%
14,Fc1ccc2[nH]cc(-c3nc(-c4c[nH]c5c(Cl)nccc45)cs3)c2c1,35.4%
15,COc1ccc2[nH]c(=O)c3c4ccccc4cn3c2c1,-28.4% (active)
16,O=C(NCCNc1nccc(-c2c(-c3cccc(O)c3)nc3sccn23)n1)c1ccccc1O,59.8%
17,COc1cc2nc(-c3ccc(Cl)cc3)cc(OCCCN3CCOCC3)c2cc1OC,27%
18,CCN(CC)CCOc1cccc2c1C(=O)c1ccccc1C2=O,93.3%
19,CCCCOC(=O)c1ccccc1O,93.2%
20,O=C(CN1CCN(C(=O)c2ccccc2)CC1)Nc1ccccc1SCc1ccccc1,80.5%

row,SMILES,growth
1,Cc1ccc(C(=O)Nc2ccc(CN3CCN(C)CC3)c(C(F)(F)F)c2)cc1C#Cc1cnc(N)c2ccc(C#N)cc12,30.9%
2,Fc1cc(-c2nnc3sc(-c4ccc(Cl)cc4Cl)nn23)c(Cl)cc1Cl,161%
3,C=CCN1CCCC1=O,47.1%
4,COCCN(C(=O)Cc1cccs1)C(C(=O)NCc1ccc(OC)cc1)c1ccc(C(C)C)cc1 (stereo not given),105%
5,Clc1nc(Cl)c2c3c(sc2n1)CCCC3,-14.2% (active)
6,C[N+]1=C(/C=C/c2ccccc2Cl)C(C)(C)c2ccccc21,53.5%
7,COc1ccc(C2=NN(c3ccc(S(N)(=O)=O)cc3)C(c3cn(-c4ccccc4)nc3-c3ccc(Cl)cc3)C2)cc1 (stereo not given),84.5%
8,CO[C@H]1/C=C/C=C/C=C/C[C@H](OC(=O)[C@@H](C)NC(=O)C2CCCCC2)[C@H](C)[C@@H](O)/C(C)=C\CCC2=CC(=O)C=C(NC(=O)C1)C2=O,-26.6% (active)
9,CC(C)(C)OC(=O)Nc1ccc2c(c1)C(NC(=O)Nc1cccc(C#N)c1)CC(C)(C)O2 (stereo not given),5.38% (active)
10,N#Cc1c2ccccc2c2n1-c1ccccc1OC(c1ccccc1)C2=O (stereo not given),43.4%
11,Cc1cc(N2CCCCC2)nc(N2CCN(CC(=O)Nc3ccc4c(ccn4Cc4ccccc4)c3)CC2)n1,42.8%
12,COc1ccc(-c2cc(C(=O)N3N=C(c4ccc(N)cc4)CC3c3ccc(Cl)cc3)c3cc(OC)ccc3n2)cc1 (stereo not given),4.62% (active)
13,COc1ccc2c(c1)OC1=C(C(=O)OC1)C2c1cc(OC)c(OC)c(OC)c1 (stereo not given),5.99% (active)
14,COc1cc(/C=C/C(=O)c2ccc(F)cc2)ccc1OCCCCCOc1cc2c(cc1OC)C(=O)N1CCCC1C=N2 (stereo not given),-37.2% (active)
15,Cn1c(=O)c2c(ncn2CC(=O)Nc2ccc(S(N)(=O)=O)cc2)n(C)c1=O,94.2%
16,O=C1c2ccccc2C(=O)c2c1oc1ccc3ccccc3c21,100%
17,Nc1nc(Cl)nc2c1ncn2C1O[C@H](CO)[C@@H](O)[C@@H]1F (stereo not given in full),-34.8% (active)
18,COc1cc(Cl)cc(-c2nn(-c3cccc(NC(=O)c4cc(C(F)(F)F)cc(C(F)(F)F)c4)c3)cc2-c2ccncc2)c1,84.3%
19,O=C1/C(=N/O)CCc2ccccc21,59.1%
20,Cc1cc(-c2ccc(N(C)C)cc2)c2sc(=O)[nH]c2n1,14.3%
